The values below come from PubChem BioAssay AID1220 (Sanford-Burnham Center for Chemical Genomics, 2008).

Hit rate of the full screen: of about 190,000 compounds, about 1,300 (0.68%) were called active. No stated cut-off is given here; in the data, active means inhibition above about 50%; inactive means the rest. For the sample, actives were picked, then their nearest neighbours and some compounds at random.

Chain of Mannose-6-phosphate isomerase (Homo sapiens) (P34949 whole entry, looked up): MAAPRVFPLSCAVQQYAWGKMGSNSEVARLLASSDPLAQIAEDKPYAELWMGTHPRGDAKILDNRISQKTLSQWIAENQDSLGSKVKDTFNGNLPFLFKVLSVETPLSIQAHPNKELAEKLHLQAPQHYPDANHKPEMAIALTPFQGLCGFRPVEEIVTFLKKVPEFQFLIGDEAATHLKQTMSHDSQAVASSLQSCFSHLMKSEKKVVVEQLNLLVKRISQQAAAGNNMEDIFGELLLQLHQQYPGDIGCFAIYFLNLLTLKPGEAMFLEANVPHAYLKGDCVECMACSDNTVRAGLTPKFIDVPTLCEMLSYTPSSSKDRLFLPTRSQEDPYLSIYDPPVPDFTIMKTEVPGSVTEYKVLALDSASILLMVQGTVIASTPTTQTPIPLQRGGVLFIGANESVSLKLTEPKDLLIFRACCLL

This test has as its target Mannose-6-phosphate isomerase (Homo sapiens) (UniProt P34949). Put plainly: human PMI inhibitors, high substrate, primary screen, biochemical, fluorescence intensity, high mannose 6-phosphate (AID 1220). Conditions: recombinant PMI enzyme, coupled fluorescence intensity; at 20 µM; hits give high values.
For the molecule `Cn1cc(Br)c(C(=O)NN2C(=O)C3C4C=CC(C5CC45)C3C2=O)n1` (stereo unspecified), the inhibition (in general, the change of the read-out against control, counted positive when it falls) is 2.3% (inactive). In the case of `CCOC(=O)c1ccc2c(c1)N(CC(=O)N1CCCCC1)C(=O)C(C)(C)O2` it was 5.7% (inactive); in that of `O=C1CC(=O)N(CCNc2ncc(C(F)(F)F)cc2Cl)C(=O)N1`, 2.4% (inactive); in that of `N#Cc1cccc(N=c2ssnc2Cl)c1`, 43% (inactive). In the case of `CC1CN(C)C(C)C/C1=N\Oc1ccc([N+](=O)[O-])cc1` (stereo unspecified), the inhibition is -6.4% (inactive). To `CC1(C)C(=O)NCCN1C(=O)CCCC(=O)O` belongs 2.6% (inactive). In the case of `CC(C)C(=O)Nc1ncc2c(n1)CC(c1cccs1)CC2=O` (stereo unspecified), the inhibition was 4% (inactive).

In the case of `O=C(Nc1ccc([N+](=O)[O-])cc1)Nc1ccc(N2CCOCC2)c2nonc12`, the inhibition is 57.9% (active). To `CCOc1ccc(C(=O)N[C@H](C(=O)Nc2ccc(OC)c(S(=O)(=O)N3CCOCC3)c2)C(C)C)cc1` belongs 10.3% (inactive); to `Cc1cc(NC(=O)c2ccc(Cl)cc2)n(CCOC(=O)c2ccc(Cl)cc2)n1`, 10.6% (inactive).

As for `CC(NC(=O)COC(=O)CC(c1ccccc1)c1ccccc1)c1ccccc1` (stereo unspecified), the inhibition was 7.9% (inactive).

With `CC(=O)OCCNc1cc(N2CCN(C)CC2)c2noc3c2c1C(=O)c1ccccc1-3`, the inhibition is 50.5% (active). To `O=[N+]([O-])c1ccc(OCCN2CCNCC2)cc1` belongs -5.8% (inactive); to `O=C(ONc1ccc(N=NC(=O)c2ccccc2O)cc1)c1ccccc1`, 22.9% (inactive); to `COc1ccc(S(=O)(=O)N(CC(=O)N2CCN(c3ccccc3OC)CC2)c2ccccc2)cc1`, 13.1% (inactive). In the case of `Cc1ccc(CCNC(=O)C2CCCN(C(=O)N(C)C)C2)cc1` (stereo unspecified) it was -6.4% (inactive). `CCCSc1cc(=O)n(-c2ccc(F)cc2)nc1C(=O)OCC`: the inhibition is -6% (inactive). In the case of `CC1CCCN(Cc2nc3c(c(=O)n(C)c(=O)n3C)n2CCc2ccccc2)C1` (stereo unspecified) it was 5.2% (inactive). In the case of `CCOC(=O)c1c(-c2cccc([N+](=O)[O-])c2)csc1NC(=O)C1CCCCC1` it was 24% (inactive); in that of `CCOC(=O)N1CCN(C(=O)Nc2ccc3nccnc3c2)CC1`, 55.1% (active).

`COCCN1C(=O)/C(=C/c2ccc(OCc3ccc(C(=O)O)cc3)c(OC)c2)SC1=Nc1ccccc1`: the inhibition was 5.1% (inactive). `COc1ccccc1C(=O)NNC(=O)c1ccccc1F`: the inhibition is -3.9% (inactive).

Take `N#CCCCN1C(=O)C(O)(CC(=O)c2ccc3c(c2)OCCO3)c2ccccc21` (stereo unspecified): the inhibition was 11.1% (inactive). To `CCOC(=O)N1CCN(S(=O)(=O)c2cccc3cccnc23)CC1` belongs -12.8% (inactive). In the case of `Oc1ccc2cc(Br)ccc2c1CN1CCCC1` it was 43.2% (inactive); in that of `Cc1c(Cc2ccccc2)sc(/N=C/c2c(O)ccc3ccccc23)c1C(N)=O`, 29.8% (inactive); in that of `O=c1cc(CN2CCN(c3ccccn3)CC2)nc2sccn12`, 9.8% (inactive). In the case of `Cc1ccccc1N=Cc1cc2c(cc1[N+](=O)[O-])OCO2` it was 53.3% (active).

As for `COc1cccc(C2CC(c3c(Cl)cccc3Cl)n3nc(N)nc3N2)c1` (stereo unspecified), the inhibition was 11.8% (inactive). In the case of `O=C(Nc1ccc2c(c1)OCCO2)Nc1ccc2c(c1)OCO2`, the inhibition is 13% (inactive). As to `CC1(CC(=O)N/N=C/c2ccc(OCc3ccc(Cl)cc3Cl)cc2)OCCCO1`, the inhibition was 10.6% (inactive). For the molecule `CCOC(=O)c1ccc(NC2=CC(=O)C(=O)c3ccccc32)cc1`, the inhibition is 57.3% (active).

On to `COc1ccc(C2CC(=O)N3CN(c4ccc(C)c(Cl)c4)CSC3=C2C#N)cc1OC` (stereo unspecified), for which the inhibition was -27.1% (inactive).

`CN(C)c1ccc(C(=S)N2CCN(C(=S)Nc3cccc4ccccc34)CC2)cc1`: the inhibition is 51.7% (active). In the case of `CC(=O)Nc1cccn(Cc2c(Cl)cccc2Cl)c1=O` it was 8.5% (inactive). To `CC(=O)Nc1ccc(S(=O)(=O)N2CCN(C(=O)N3CCOCC3)CC2)cc1` belongs 1.8% (inactive); to `Cc1cccc(C)c1NC(=S)/C(=C(\[O-])c1cccs1)[n+]1ccccc1`, 5.5% (inactive); to `O=C(CN1CCCCCC1)Nc1ccc(F)c(F)c1`, -9.6% (inactive).

As for `CC(C)(C)c1ccc(S(=O)(=O)N2CCCC2C(=O)N2CCOCC2)cc1` (stereo unspecified), the inhibition is 3.5% (inactive).

As for `Cc1cccc(N=Cc2cc3c(cc2[N+](=O)[O-])OCO3)c1`, the inhibition is 62.2% (active). In the case of `O=C(c1ccccc1)c1cc2ccccc2o1` it was -9.2% (inactive). To `COC(=O)c1ccccc1NC(=O)N1CCN(C(=O)c2ccco2)CC1` belongs 13.1% (inactive); to `Cc1cc(NC(=O)CSc2nc(-c3ccccc3)nc3c2c(=O)n(C)c(=O)n3C)no1`, -6.7% (inactive); to `Cc1ccsc1C(=O)OC1CCOC1=O` (stereo unspecified), -9.2% (inactive).

As to `COc1cc(C2C(C#N)=C(N)Oc3cc(C)n(CCN4CCOCC4)c(=O)c32)cc(OC)c1OC` (stereo unspecified), the inhibition was -11.7% (inactive).

Take `O=C(COc1ncnc2cc([N+](=O)[O-])ccc12)N(CCc1ccccc1)Cc1ccccc1`: the inhibition is 16.7% (inactive). To `Cc1ccc(S(=O)(=O)N2CCN(c3ccc([N+](=O)[O-])c4cccnc34)CC2)cc1` belongs 20.2% (inactive); to `COCCNC(=O)c1c(N)n(-c2ccccc2)c2nc3ccccc3nc12`, 55.1% (active); to `Cc1cc(N2CCOCC2)nc2ccc(NC(=S)N3CCN(Cc4ccccc4)CC3)cc12`, 35.3% (inactive).

`CCOc1ccc(C(=O)CCNC(Cc2cnc[nH]2)C(=O)O)cc1` (stereo unspecified): the inhibition was 3.4% (inactive). To `COc1ccc(NC(C)=O)cc1NC(C)c1nc2sc(C)c(C)c2c(=O)[nH]1` (stereo unspecified) belongs 66.6% (active); to `CC1Oc2ccccc2C=C1/C=C1/SC(N2CCOCC2)=NC1=O` (stereo unspecified), 26.6% (inactive); to `COc1ccc(NC(=S)Nc2ccc3cn[nH]c3c2)cc1`, 48.7% (inactive).

Take `Nc1cc(N2CCCC2)c(Cl)cc1[N+](=O)[O-]`: the inhibition was 25.9% (inactive). On to `Cc1onc(-c2c(F)cccc2Cl)c1C(=O)OCC(=O)Nc1c(C)n(C)n(-c2ccccc2)c1=O`, for which the inhibition is -18.7% (inactive). To `CCC(=O)N(CC)C1=C(O)c2ccccc2C(=O)C1=O` belongs 15.9% (inactive); to `COc1cc(OC)nc(Oc2ccccc2C(=O)Oc2cccc(C)c2)n1`, 7% (inactive); to `CCOC(=O)C1=C(CC)OC(N)=C(C#N)C1c1cccs1` (stereo unspecified), 4.7% (inactive). In the case of `CC1=C(C)C(=O)C(CCCCC#CCCCC#CCO)=C(C)C1=O` it was 19.9% (inactive); in that of `CCCCN=C1C([N+](=O)[O-])=CC=C2C1=NC1(CCCCC1)N2O`, 53% (active); in that of `CCOC(=O)C(NC(=O)Nc1ccc(C(N)=O)cc1)(c1ccccc1)C(F)(F)F` (stereo unspecified), -6.9% (inactive). To `COc1ccc(-c2nc(NC(=O)Cn3c(=O)oc4ccccc43)sc2C)cc1` belongs 16.1% (inactive).

Consider `Cc1csc2cc(-c3cccc([N+](=O)[O-])c3)c(-c3cccc([N+](=O)[O-])c3)c[n+]12`, for which the inhibition was 4.9% (inactive). In the case of `CCN1CCN(c2cc(C)c3cc(NC(=S)N4CCOCC4)ccc3n2)CC1`, the inhibition is 13.3% (inactive).

`COc1ccc(CN(Cc2cc3cc(OC)c(OC)cc3[nH]c2=O)C(=O)NC2CCCCC2)cc1`: the inhibition was 0.5% (inactive). To `Cc1cc(C)nc(N/N=C/c2ccc(N3CCOCC3)cc2)n1` belongs 4.7% (inactive).

As to `CCCC(=O)Nc1ccc(S(=O)(=O)Nc2cc(C)nc(C)n2)cc1`, the inhibition was 4.9% (inactive). To `COC(=O)c1sccc1NC(=O)CSc1nnnn1-c1ccccc1F` belongs 10.3% (inactive).

On to `COC(=O)c1ccccc1NC(=O)CNc1cc(Cl)ccc1N1CCOCC1`, for which the inhibition is 9.8% (inactive).

Consider `COCCN1C(=O)c2oc3ccccc3c(=O)c2C1c1ccc(O)c(OC)c1` (stereo unspecified), for which the inhibition is 0.7% (inactive). In the case of `O=C(C[n+]1ccccc1)N/N=C/c1cccs1` it was -14% (inactive). Consider `CC1(C)Oc2ccc(C(=O)N3CCOCC3)cc2N(CC(=O)Nc2ccccc2)C1=O`, for which the inhibition was 6.6% (inactive). In the case of `CCN(CC)S(=O)(=O)c1cccc(C(=O)N/N=C/c2ccccc2OCC(=O)O)c1` it was 2.8% (inactive); in that of `CCCC(=O)Nc1ccc(C(N)=O)cc1`, 5.2% (inactive).

With `CNc1cccc2c1C(=O)c1ccccc1C2=O`, the inhibition was 24.4% (inactive).

Consider `COc1cc(/C=N/NC(N)=O)ccc1OC(=O)c1ccco1`, for which the inhibition is 3.7% (inactive). In the case of `Cc1c(CNC(=O)c2cnn3c2NC(c2ccc(Br)cc2)CC3C(F)(F)F)cnn1C` (stereo unspecified) it was 11.4% (inactive); in that of `CCCN1CCN(CCCNC(=O)CCNC(=O)Cn2ccc3ccccc3c2=O)CC1`, -3.5% (inactive); in that of `Cc1oc(/N=C/c2ccc(O)cc2O)c(C#N)c1C`, 8.5% (inactive). Regarding `COc1ccc2c(c1)C1=NN(/C(C)=C/C(C)=O)C(c3ccc(F)cc3)C1CC2` (stereo unspecified), the inhibition is 56.3% (active). To `COc1cc(C)c(NC(=S)Nc2cccc(Cl)c2)cc1OC` belongs 24.5% (inactive). As for `Cc1ccc2c(Cl)cc(Cl)c(OCC(=O)N3CCCC3)c2n1`, the inhibition was 54.6% (active). To `CCNc1cc(N2CCCC2)ccc1[N+](=O)[O-]` belongs 32.8% (inactive); to `O=C(CCc1ccccc1)NNc1cc(N2CCCCC2)nc(N2CCCCC2)n1`, 53.4% (active); to `Cc1cc2nnc(SC3CCCCN(C(=O)c4ccc(F)cc4)C3=O)n2c2ccccc12` (stereo unspecified), 3% (inactive). In the case of `COc1ccc(/C=N/NC(=O)c2cc(C)n(-c3ccccc3)c2C)cc1OC` it was 9.5% (inactive); in that of `Cc1[nH]c2ccccc2c1/C=N/n1cnnc1`, -4.2% (inactive). To `O=C(COC(=O)CCOc1ccccc1)Nc1ccc(Cl)cn1` belongs 9.2% (inactive). For `COc1cc(NC(=O)CSc2nc3ccccc3c(=O)n2C)ccc1NC(=O)c1ccco1`, the inhibition is 22.5% (inactive). In the case of `Cc1ccccc1NC(=S)N1CCOCC1` it was -2.1% (inactive); in that of `Cc1ccc(-c2nnc(SCC(=O)NNC(=O)COc3ccccc3C)n2C)cc1`, 3.3% (inactive).

In the case of `Nc1ccc2[nH]ncc2c1`, the inhibition was 48.1% (inactive). In the case of `O=C(Sc1cccc2cccnc12)c1ccc(F)cc1` it was 11.3% (inactive). On to `O=C(c1ccc(Cl)cc1)c1c[nH]c(C(=O)NNc2cccc(Cl)n2)c1`, for which the inhibition was 4.5% (inactive).

With `N#CC(=C=[N-])C1=C(C#N)C(c2ccccc2F)C([n+]2ccccc2)C(O)(C2CC2)N1` (stereo unspecified), the inhibition was 21.1% (inactive). Turning to `CCN(C(=O)COC(=O)c1ccc2[nH]c3c(c2c1)CCCC3)C1CCS(=O)(=O)C1` (stereo unspecified), the inhibition was -6% (inactive). To `c1csc(C2Nc3cccc4cccc(c34)N2)c1` belongs 11.7% (inactive); to `CCC(C)(C)n1nnnc1C(c1cc2cc(C)ccc2[nH]c1=O)N1CCCc2ccccc21` (stereo unspecified), 21.8% (inactive).

As for `COC(=O)C(C)Sc1nc(N)c(NC(=O)c2ccco2)c(=O)[nH]1` (stereo unspecified), the inhibition was 1.6% (inactive). To `CCC(=O)N(C1=C(NC(C)C)C(=O)c2ccccc2C1=O)C(C)C` belongs 58.2% (active); to `CCC(C)C(=O)Nc1ncc2c(n1)CC(c1cccs1)CC2=O` (stereo unspecified), -1.8% (inactive).
